{
  "source": "the supplement of paper PMC9925115",
  "note": "± gives the uncertainty stated by the source.",
  "data": [
    {"system": "FLX1", "experiment": "cell viability z-score within plate (CellTiter-Glo), mean of 3 biological replicates; higher = higher viability relative to plate (less growth inhibition)", "settings": "2 µM; time (hr): 120", "protocol": "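FLX1 fibrolamellar carcinoma cells (DNAJB1-PRKACA fusion), 600 cells/well in 384-well plates, treated with a Selleck kinase inhibitor library (L1200) at 2 uM for 5 days (120 hr); viability by CellTiter-Glo. A z-score was computed within each plate and averaged over three biological replicates.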", "values": [
      {"compound": "CSc1cccc(Nc2ncc3cc(-c4c(Cl)cccc4Cl)c(=O)n(C)c3n2)c1", "cell viability z-score within plate": "0.169 ± 0.22"},
      {"compound": "CC(C)(O)CC(=O)NCCn1ccc2ncnc(Nc3ccc(Oc4cccc(C(F)(F)F)c4)c(Cl)c3)c21", "cell viability z-score within plate": "-0.891 ± 0.77"},
      {"compound": "Oc1cccc(-c2nc(N3CCOCC3)c3oc4ncccc4c3n2)c1", "cell viability z-score within plate": "-0.163 ± 0.28"},
      {"compound": "N#CC(=C(/N)Sc1ccccc1N)/C(C#N)=C(\\N)Sc1ccccc1N", "cell viability z-score within plate": "-1.01 ± 0.4"},
      {"compound": "C=CC(=O)Nc1ccc2ncnc(Nc3cccc(Br)c3)c2c1", "cell viability z-score within plate": "-1.55 ± 0.85"},
      {"compound": "CC(C)(C)c1nc(-c2cccc(NS(=O)(=O)c3c(F)cccc3F)c2F)c(-c2ccnc(N)n2)s1", "cell viability z-score within plate": "0.0787 ± 0.036"},
      {"compound": "Cc1nc(Nc2n[nH]c3c2CN(C(=O)N[C@H](CN(C)C)c2ccccc2)C3(C)C)c2sccc2n1", "cell viability z-score within plate": "1.12 ± 0.47"},
      {"compound": "CCc1cncnc1N1CCN(Cc2nc3ccc(C(F)(F)F)cc3[nH]2)CC1", "cell viability z-score within plate": "0.164 ± 0.73"},
      {"compound": "Cn1cc(C2=C(c3ccc(Cl)cc3Cl)C(=O)NC2=O)c2ccccc21", "cell viability z-score within plate": "-1.2 ± 0.71"},
      {"compound": "Cc1cc(N2CCOCC2)cc2[nH]c(-c3c(NC[C@@H](O)c4cccc(Cl)c4)cc[nH]c3=O)nc12", "cell viability z-score within plate": "-0.387 ± 0.41"},
      {"compound": "C[C@H](Nc1ncnc2nc[nH]c12)c1cc2cccc(Cl)c2c(=O)n1-c1ccccc1", "note": "[Duvelisib (IPI-145, INK1197)]", "cell viability z-score within plate": "0.585 ± 0.95"},
      {"compound": "CO[C@H]1C[C@@H]2CC[C@@H](C)[C@@](O)(O2)C(=O)C(=O)N2CCCC[C@H]2C(=O)O[C@H]([C@H](C)C[C@@H]2CC[C@@H](OCCO)[C@H](OC)C2)CC(=O)[C@H](C)/C=C(\\C)[C@@H](O)[C@@H](OC)C(=O)[C@H](C)C[C@H](C)/C=C/C=C/C=C/1C", "note": "[Everolimus (RAD001)]", "cell viability z-score within plate": "-0.497 ± 1.1"},
      {"compound": "Oc1ccc(-c2nc(-c3ccc(F)cc3)c(-c3ccncc3)[nH]2)cc1", "cell viability z-score within plate": "-1.48 ± 1.1"},
      {"compound": "O=C(NC1CCNCC1)c1n[nH]cc1NC(=O)c1c(Cl)cccc1Cl", "cell viability z-score within plate": "-0.72 ± 0.28"}
    ]},
    {"system": "FLX1 + dox-induced PRKAR1A G325D", "experiment": "difference in log2 fold change of viability vs plate median (dox-induced PRKAR1A G325D minus uninduced); higher = compound less effective when PKA is inhibited", "settings": "concentration: not stated (2 or 5 uM); 5 days", "protocol": "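For each plate a log2 fold change vs the plate median was derived, and the values without dox were subtracted from those with dox, averaged over three biological replicates.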", "values": [
      {"compound": "OCCn1cc(-c2ccc3c(c2)CC/C3=N\\O)c(-c2ccncc2)n1", "difference in log2 fold change of viability": 0.00993},
      {"compound": "CO[C@H]1C[C@@H]2CC[C@@H](C)[C@@](O)(O2)C(=O)C(=O)N2CCCC[C@H]2C(=O)O[C@H]([C@H](C)C[C@@H]2CC[C@@H](OC(=O)C(C)(CO)CO)[C@H](OC)C2)CC(=O)[C@H](C)/C=C(\\C)[C@@H](O)[C@@H](OC)C(=O)[C@H](C)C[C@H](C)/C=C/C=C/C=C/1C", "difference in log2 fold change of viability": 0.457},
      {"compound": "COc1c(C)c(C(=O)c2ccc(N)c(C(=O)O)c2)n2ccccc12", "difference in log2 fold change of viability": 0.093},
      {"compound": "C[C@H](Nc1ncnc2nc[nH]c12)c1cc2cccc(Cl)c2c(=O)n1-c1ccccc1", "note": "[Duvelisib (IPI-145, INK1197)]", "difference in log2 fold change of viability": -0.0226}
    ]}
  ]
}
